Source: the supplement of paper PMC13380429

Legend:
[1] = system: Vero E6 infected with SARS-CoV-2; assay: morphology score (similarity to uninfected cells); higher = more like uninfected cells; details: 24 h
[2] = system: Vero E6 infected with SARS-CoV-2; assay: SARS-CoV-2 infection rate relative to infected DMSO; higher = more infection, active = 60 or less; details: 24 h

SMILES: O=C(O)Cc1cccnc1C(=O)O [homoquinolinic-acid] (10 µM)
- morphology score [1]: 0.0575
- SARS-CoV-2 infection rate [2]: 102% (inactive)

SMILES: C=CC(=O)Nc1cccc(Nc2nc(Nc3ccc(OCCOC)cc3)ncc2F)c1 (0.833333 µM)
- morphology score [1]: -0.0246
- SARS-CoV-2 infection rate [2]: 116% (inactive)

SMILES: CCCOCCn1c(=O)c(N2CCN(CCO)CC2)nc2cnc(-c3ccc(OC)nc3)cc21 (10 µM)
- morphology score [1]: -0.0795
- SARS-CoV-2 infection rate [2]: 116% (inactive)

SMILES: CC(C)(O)c1ccn2c(-c3ccc(F)c(-c4ccc(F)cc4C#N)c3)cnc2c1F (10 µM)
- morphology score [1]: -0.0136
- SARS-CoV-2 infection rate [2]: 108% (inactive)

SMILES: Cc1ccc(Cl)c(OC[C@H](O)CNC(C)C)c1 [1-(2-chloro-5-methylphenoxy)-3-(isopropylamino)-2-propanol] (10 µM)
- morphology score [1]: 0.0769
- SARS-CoV-2 infection rate [2]: 95.5% (inactive)

SMILES: NC(=O)OCC(COC(N)=O)c1ccccc1 [felbamate] (10 µM)
- morphology score [1]: -0.0125
- SARS-CoV-2 infection rate [2]: 99% (inactive)

SMILES: CC1=C(/C=C/C(C)=C/C=C/C(C)=C/C(=O)O)C(C)(C)CCC1 [tretinoin] (10 µM)
- morphology score [1]: -0.0366
- SARS-CoV-2 infection rate [2]: 104% (inactive)

SMILES: O=[N+]([O-])c1ccccc1S(=O)(=O)NCC1CCC(CNC[C@H]2CCc3ccccc3C2)CC1 (some centres undefined) (0.833333 µM)
- morphology score [1]: -0.0186
- SARS-CoV-2 infection rate [2]: 97.5% (inactive)

SMILES: CC(=O)NC[C@H]1CN(c2ccc(N3CCN(C(=O)CO)CC3)c(F)c2)C(=O)O1 [eperezolid] (10 µM)
- morphology score [1]: 0.0417
- SARS-CoV-2 infection rate [2]: 112% (inactive)

SMILES: O=c1cc(-c2ccccc2)oc2cc(O)c(O)c(O)c12 [baicalein] (10 µM)
- morphology score [1]: 0.196
- SARS-CoV-2 infection rate [2]: 85% (inactive)

SMILES: FC(F)(F)Oc1ccc2nc(-c3ccc(OCCOCCOc4ccc(-c5nc6ccc(OC(F)(F)F)cc6[nH]5)nc4)cn3)[nH]c2c1 (10 µM)
- morphology score [1]: -0.247
- SARS-CoV-2 infection rate [2]: 116% (inactive)

SMILES: C=C[C@](C)(O)CC[C@@H]1[C@@]2(C)CCCC(C)(C)[C@@H]2CC[C@@]1(C)O [sclareol] (10 µM)
- morphology score [1]: 0.142
- SARS-CoV-2 infection rate [2]: 95.5% (inactive)

SMILES: COC1CCN(c2cccc(-c3cc(NC(C)=O)nc(-n4nc(C)cc4C)n3)n2)CC1 (10 µM)
- morphology score [1]: -0.0121
- SARS-CoV-2 infection rate [2]: 104% (inactive)

SMILES: C[C@@H](NC(=O)c1ncnc(N)c1Cl)c1ncc(C(=O)Nc2cc(C(F)(F)F)c(Cl)cn2)s1 (10 µM)
- morphology score [1]: -0.0506
- SARS-CoV-2 infection rate [2]: 108% (inactive)

SMILES: CC(=O)CC/C=C(\C)CC/C=C(\C)CC/C=C(\C)CCC=C(C)C [teprenone] (10 µM)
- morphology score [1]: 0.0677
- SARS-CoV-2 infection rate [2]: 101% (inactive)

SMILES: O=C(O)C(O)Cc1ccc(O)c(O)c1 (centres undefined) [sodium-danshensu] (10 µM)
- morphology score [1]: 0.114
- SARS-CoV-2 infection rate [2]: 106% (inactive)

SMILES: COc1ccc([C@@H]2CC(=O)c3c(O)cc(O[C@@H]4O[C@H](CO)[C@@H](O)[C@H](O)[C@H]4O[C@@H]4O[C@@H](C)[C@H](O)[C@@H](O)[C@H]4O)cc3O2)cc1O [neohesperidin] (10 µM)
- morphology score [1]: 0.00505
- SARS-CoV-2 infection rate [2]: 112% (inactive)

SMILES: O=C(O)c1cc2cccc([N+](=O)[O-])c2[nH]1 (10 µM)
- morphology score [1]: -0.0876
- SARS-CoV-2 infection rate [2]: 100% (inactive)

SMILES: Cc1sc(N)c(C(=O)c2cccc(C(F)(F)F)c2)c1C (10 µM)
- morphology score [1]: -0.0662
- SARS-CoV-2 infection rate [2]: 99% (inactive)

SMILES: COc1c(Nc2ccc(S(C)(=O)=O)nc2C)ncnc1OC1CCN(C(=O)OC(C)C)CC1 (10 µM)
- morphology score [1]: -0.00778
- SARS-CoV-2 infection rate [2]: 100% (inactive)

SMILES: C[C@H]1C[C@H]2[C@@H]3CCC4=CC(=O)C=C[C@]4(C)[C@H]3C(=O)C[C@]2(C)[C@@]1(O)C(=O)CO [Betapar (Meprednisone)] (10 µM)
- morphology score [1]: 0.0238
- SARS-CoV-2 infection rate [2]: 108% (inactive)

SMILES: Cc1ccc(Cl)cc1N(CC(=O)Nc1c(F)cccc1F)S(C)(=O)=O (10 µM)
- morphology score [1]: 0.0341
- SARS-CoV-2 infection rate [2]: 113% (inactive)

SMILES: c1ccc(CN(CC2=NCCN2)c2ccccc2)cc1 [antazoline] (10 µM)
- morphology score [1]: -0.22
- SARS-CoV-2 infection rate [2]: 112% (inactive)

SMILES: CNC(=O)c1ccccc1Nc1cc(Nc2ccc(N3CCOCC3)cc2OC)ncc1C(F)(F)F (10 µM)
- morphology score [1]: -0.0543
- SARS-CoV-2 infection rate [2]: 111% (inactive)

SMILES: C[N+](C)(C)CC[N+]1(C)Cc2c(Cl)c(Cl)c(Cl)c(Cl)c2C1 [chlorisondamine-diiodide] (10 µM)
- morphology score [1]: 0.224
- SARS-CoV-2 infection rate [2]: 90.5% (inactive)

SMILES: O=C(O)C(Cc1ccccc1[N+](=O)[O-])=NNc1nc(-c2ccc(Cl)c(Cl)c2)cs1 (10 µM)
- morphology score [1]: 0.23
- SARS-CoV-2 infection rate [2]: 102% (inactive)

SMILES: C[C@@H](N[C@H]1CCCC[C@@H]1NC(=O)c1ccc(Cl)cc1)c1cccc2ccccc12 [Calhex-231] (10 µM)
- morphology score [1]: 0.134
- SARS-CoV-2 infection rate [2]: 91.5% (inactive)
